TRHR PAM – TRH receptor (human) allosteric enhancement; P34981; TRHR cells, fluo-8 calcium fluorescence, EC20 TRH enhancement; enhancement, % at 2 µM; 360,000 tested, 0.66% active; AID 493056; in the data active means enhancement above about 30%; further: 0% is about no effect
Target sequence (P34981 whole entry, looked up): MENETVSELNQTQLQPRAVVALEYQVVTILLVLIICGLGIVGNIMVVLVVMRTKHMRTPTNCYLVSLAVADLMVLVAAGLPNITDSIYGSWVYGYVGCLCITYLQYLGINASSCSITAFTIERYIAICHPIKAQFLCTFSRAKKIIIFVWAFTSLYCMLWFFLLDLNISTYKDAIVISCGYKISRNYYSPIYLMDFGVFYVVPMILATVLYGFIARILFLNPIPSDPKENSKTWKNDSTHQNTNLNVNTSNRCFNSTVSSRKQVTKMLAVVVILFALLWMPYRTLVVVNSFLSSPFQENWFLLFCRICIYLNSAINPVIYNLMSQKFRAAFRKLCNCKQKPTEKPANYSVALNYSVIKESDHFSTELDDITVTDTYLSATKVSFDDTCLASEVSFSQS
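TRHR-expressing cells loaded with fluo-8 calcium dye were read kinetically (ex 480/em 530) during compound addition, then stimulated with an EC20 of TRH (10 nM final). Enhancement of the Gq-mediated intracellular calcium response was scored.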
Epigenetic derep – epigenetic control regulation, reporter derepression | AID 1865 | murine LDR cells, GFP reporter derepression, 30 h | 280,000 tested, 0.2% active | Potency, µM (titrated, usually from 53.9 µM), inactives show top-dose GFP activation, hits mostly activators; further: potency means the concentration at half of the fitted maximal effect; % of control where 0% means no effect; nearly all actives have a fitted effect of over 60% in size
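Derepression of a silenced CMV-GFP reporter in murine LDR cells is scored by enumerating GFP-positive cells with a laser-scanning microplate cytometer after 30 hours of treatment at 37 C.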
IL-2 act – activates IL-2 in a cell-based reporter assay. IL-2 activation reporter assay, cell-based qHTS; stimulated with anti-CD3/CD4/CD28 beads; in transgenic mouse T cells. activation, % (series mostly up to about 46 µM). 360,000 tested, 0.065% active. AID 652025; in the data active means activation above about 50%; inconclusive means mostly about 30% to 49%; further: 0% is about no effect
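Unstimulated transgenic mouse T cells preincubated 60 min with compound, then stimulated with anti-CD3/anti-CD4-coated beads plus anti-CD28 for 18 h at 37 degrees C. IL-2 response read as EGFP and DsRed fluorescence by plate cytometry.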
MBNL1-CUG inh – inhibitors of human MBNL1 binding to CUG repeat RNA | Q9NR56 | TR-FRET MBNL1-His/biotin-(CUG)12 binding, 665/545 ratio | Potency, µM (series often up to 57.5 µM), without a hit: at the top dose activity change, negative = inhibition, usual class: inhibitors | 280,000 tested, 0.036% active; active means well fitted inhibition curve with a large enough effect in the signal ratio, with a control signal flat, not every such curve was filed as active; inconclusive means small, poorly fitted or top-dose-only effect, or effect the other way, or a change in a side signal; inactive means no such curve, though single readings can be large or run the other way; the % refers to the signal ratio; further: potency means the concentration at half of the fitted maximal effect; on the % scale 0 is the no-effect control and ±100 the full control effect
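His-tagged MBNL1 binding to biotinylated (CUG)12 RNA was measured by TR-FRET using terbium anti-His antibody (0.055 ng/ul final) and streptavidin-XL665 (5 nM final). Compounds were titrated 92 nM to 58 uM; 60 min at room temperature.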
CBFb-RUNX1 inh – CBF-beta/RUNX1 interaction disruption | AlphaScreen CBFb-His/RUNX1-biotin binding, biochemical | Potency, µM (titrated, usually from 59.8 µM), without a hit: at the highest dose activity, negative = inhibition, hits mostly inhibitors | 230,000 tested, under 10 active; further: % of control where 0% means no effect
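Proteins preincubated together for 20 min at RT before compound addition; 15 min later, nickel and streptavidin beads were added and left 90 min prior to AlphaScreen measurement.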
TRHR ag – activates the human TRH receptor | P34981 | 360,000 tested, 0.18% active | AID 493084 | TRHR cells, calcium flux fluo-8, FDSS agonist mode | activation, % at 2 µM; in the data active means activation above about 30%; further: 0% is about no effect
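Read-out: compound-evoked intracellular calcium rise in TRHR cells, fluo-8 dye, kinetic FDSS fluorescence at 1 s/cycle following a 10-cycle baseline. Cells cultured overnight before dye loading (30 min–1.5 h, RT).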
An asterisk follows results filed as active; ? = inconclusive; / = no result given. Only some compounds are listed: those with a hit (about 0.88% of all), similar ones and a draw of the others. Unless noted, the call rests on the fitted dose curve; in most records, active means well fitted curve in the direction sought with a large enough effect; inconclusive means small, poorly fitted or top-dose-only effect, or another doubt; inactive means no such curve, though single readings can be large; an effect the other way counts as inactive or inconclusive.

SMILES	TRHR PAM	Epigenetic derep	IL-2 act	MBNL1-CUG inh	CBFb-RUNX1 inh	TRHR ag
CC(=O)Nc1c(C)nn(-c2ccc([N+](=O)[O-])cc2)c1C	37*	0%	-1	-4%	2%	0
COc1ccc(CCN2C(=O)c3[nH]nc(-c4ccccc4O)c3C2c2ccc(OC)c(OC)c2)cc1 (stereo unspecified)	31*	-2%	/	/	/	0
CCOC(=O)c1ccc(NC(=O)CCn2c(=O)c3cccn3c3cccnc32)cc1	5	?	/	/	/	0
O=C(CN1C(=O)COc2ccc(S(=O)(=O)N3CCOCC3)cc21)N1CCN(c2cccc(C(F)(F)F)c2)CC1	-2	-3%	/	/	/	0
COCCNc1ccnc2c(Cl)cccc12	-3	1%	-2	-18%	1%	0
O=C(/C=C/c1ccccc1)C1=C(O)C(=O)N(CCO)C1c1ccc2c(c1)OCO2 (stereo unspecified)	36*	-1%	1	37%	5%	-1
COC(=O)/C(C)=C/CC12OC(C)(C)C3CC(C=C4C(=O)c5cc6c(c(CCC(C)(C)Cl)c5OC431)OC1(C)CCC(=C(C)C)C6C1)C2=O (stereo unspecified)	/	8%	/	/	8%	/
N#CC(C(=O)NCCc1ccccc1)c1nc2ccccc2nc1N1CCCCC1 (stereo unspecified)	-3	4%	1	-1%	9%	0
COc1ccc(S(=O)(=O)Nc2ccc3cn[nH]c3c2)cc1C	39*	1%	0	-11%	3%	0
CCOc1ccc2c(c1)c(=O)c(C(=O)c1ccccc1)cn2Cc1ccccc1F	2	0%	/	/	/	0
Clc1ccc(/C=N/NC2=Nc3cccc4cccc2c34)cc1	-3	?	70*	0%	-14%	0
COc1cccc([C@@H]2Oc3ccc(Br)cc3C[C@H]2O)c1	/	-1%	/	/	3%	/
Cc1cccc(C)c1NC(=O)N1CCC(C(N)=O)(N2CCCCC2)CC1	2	-1%	/	/	/	1
Cc1cc(C)c(C)c(S(=O)(=O)N2CCN(S(=O)(=O)c3ccc4c(c3)OCCO4)CC2)c1C	1	/	/	/	/	2
CCCN1C(=O)C(O)(CC(=O)c2ccc(OC)c(OC)c2)c2ccccc21 (stereo unspecified)	4	-1%	/	/	/	-1
CCCC1O[C@@H]2C[C@H]3[C@@H]4CCC5=CC(=O)C=C[C@]5(C)[C@H]4[C@@H](O)C[C@]3(C)[C@]2(C(=O)CO)O1 (stereo partly specified)	33*	4%	-1	-9%	-15%	1
CCCCOC(=O)c1cc(Cl)c(O)c(OC)c1	40*	-1%	0	3%	11%	-1
COc1ccc(NC(=O)c2sc3nc4c(cc3c2N)CN(Cc2ccccc2)CC4)c(OC)c1	2	7.1µM*	/	/	/	0
CC(C)c1onc(-c2c(Cl)cccc2Cl)c1COc1ccc(/C=C/c2cccc(C(=O)O)c2)c(Cl)c1	/	/	/	/	-4%	/
O=C(Nc1cc2c3c(c1)CC(=O)N3CCC2)c1ccccc1Br	34*	/	-1	/	/	0
c1ccc2sc(NCC3CCCO3)nc2c1 (stereo unspecified)	4	1%	-4	-4%	-9%	0
Cc1cc2nc3s/c(=C/c4ccc(-c5ccccc5C(=O)O)o4)c(=O)n3c2cc1C	-1	/	8	9%	/	77*
CCOC(=O)c1cc(-c2ccc(OC)c(S(=O)(=O)NC3CCCCC3)c2)on1	-3	-3%	/	/	/	0
Cc1ccc(C(=O)OCc2cc(=O)n3nc(CC(C)C)sc3n2)cc1	-2	0%	/	/	/	1
CCOC(=O)/C(=N\Nc1cc(Cl)ccc1Cl)N1CC(C)OC(C)C1 (stereo unspecified)	-2	0%	1	2%	1%	0
Cc1ccc2nc(-c3ccc(Cl)c(NC(=O)COc4cccc(C)c4C)c3)oc2c1	2	0%	/	/	/	-1
O=[N+]([O-])c1ccc(NN=Cc2cccc3ccccc23)nc1	/	/	58*	/	/	/
CCN1C(=O)c2cccc3c(N)ccc(c23)C1=O	60*	/	15	?	/	284*

Screening results as filed in PubChem.
